# This is one part of a sample in which the strongest signals are shown more often than they occur.
# B1: BT4246 (Bacteroides thetaiotaomicron), Q89ZX5 (protein)
# chain: MGSSHHHHHHENLYFQGHMASDYLDVVPPEQPNIDDAMSSPTRALGFLYSCYGGVSTDLPSAYLGEINSTTDEYVLPYSWNTDGYWGAYAFNTASSTNQDWLWGTTYQYIGQCYLFLQKLENAGSDIASDAEKEQWRAECQFLVAYYHFATLRRYGPIPITDSYIPMDTPTSEYNGRFHFDYCVDWIANQLDEAAKVLPANRTVTNEWGRATSTIAKAVKARLLLYAASPLWNGSFPYPNWQNENFETPGYGKALVSNTYDKSKWERALAACQEALTLATTSGDRELYDDDEYYSRQSLNLPFVPGVADVEDNKEFLKNVMKMRYAVSTRESEGNKEIIWGLSNQFDFYSRYPLRILKKSDGTWHAGYSGVSPTLYTFEHFYTANGKLPEKDLDFTPSSEWFESAGISSREDIIKLNVGREPRFYAWMAFDGGDYGTKFAAGSPLKLEMRNSEMHGYNPSLFNRDHSVTGFLTQKFVDPVTEFYTAGGSTSGTSAPTILFRLAELYLNVAECHAALGNTQEAIDALNPVRERAGIPKLTLADITNNMTIKDWVHNERFVELWNEGHRFFDVRRWAEGAKYFGANKREGLNAEVQSPTFEEFNKRTTVDAPYVWENRMYLNPVFYNEVYKNPQMVQAPGY
# B2: Clec18C (Homo sapiens) (protein)
# chain: MLHPETSPGRGHLLAVLLALLGTAWAEVWPPQLQEQAPMAGALNRKESFLLLSLHNRLRSWVQPPAADMRRLDWSDSLAQLAQARAALCGTPTPSLASGLWRTLQVGWNMQLLPAGLVSFVEVVSLWFAEGQRYSHAAGECARNATCTHYTQLVWATSSQLGCGRHLCSAGQAAIEAFVCAYSPRGNWEVNGKTIVPYKKGAWCSLCTASVSGCFKAWDHAGGLCEVPRNPCRMSCQNHGRLNISTCHCHCPPGYTGRYCQVRCSLQCVHGRLREEECSCVCDIGYGGAQCATKVHFPFHTCDLRIDGDCFMVSSEADTYYRARMKCQRKGGVLAQIKSQKVQDILAFYLGRLETTNEVIDSDFETRNFWIGLTYKTAKDSFRWATGEHQAFTSFAFGQPDNHGFGNCVELQASAAFNWNNQRCKTRNRYICQFAQEHISRWGPGS
# How the values were obtained:
# Test in all cases: glycan array binding signal (z-score within array); higher = stronger binding
# Settings in all cases: glycan notation: IUPAC condensed, linker removed
# [1] = target: Fuc(a1-2)Gal(b1-3)GlcNAc(b1-2)Man(a1-3)[Fuc(a1-2)Gal(b1-3)GlcNAc(b1-2)Man(a1-6)]Man(b1-4)GlcNAc(b1-4)GlcNAc
# Method in brief: (§1)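 Glycan array binding is given as a within-array Z-score, which can be read as non-binding when negative. The arrays, 3228 of them, came from the Consortium for Functional Glycomics database and were retained only where the protein sequence was available. Z-scores were averaged across arrays of the same protein sequence at different concentrations or buffers and across linkers.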
# [2] = target: Fuc(a1-2)Gal(b1-3)[Fuc(a1-4)]GlcNAc(b1-2)Man(a1-3)[Fuc(a1-2)Gal(b1-3)[Fuc(a1-4)]GlcNAc(b1-2)Man(a1-6)]Man(b1-4)GlcNAc(b1-4)[Fuc(a1-6)]GlcNAc(b1-4)[Fuc(a1-6)]GlcNAc
# Method in brief: as §1
# [3] = target: Fuc(a1-2)Gal(b1-4)GlcNAc(b1-3)Gal(b1-4)GlcNAc(b1-2)Man(a1-3)[Fuc(a1-2)Gal(b1-4)GlcNAc(b1-3)Gal(b1-4)GlcNAc(b1-2)Man(a1-6)]Man(b1-4)GlcNAc(b1-4)GlcNAc
# Method in brief: as §1
# [4] = target: Fuc(a1-2)[Gal(a1-3)]Gal(b1-4)GlcNAc(b1-2)Man(a1-3)[Fuc(a1-2)[Gal(a1-3)]Gal(b1-4)GlcNAc(b1-2)Man(a1-6)]Man(b1-4)GlcNAc(b1-4)GlcNAc
# Method in brief: as §1
# [5] = target: Fuc(a1-2)[GalNAc(a1-3)]Gal(b1-4)GlcNAc(b1-3)Gal(b1-4)GlcNAc(b1-3)Gal(b1-4)GlcNAc
# Method in brief: as §1
# [6] = target: Fuc(a1-2)[GalNAc(a1-3)]Gal(b1-4)[Fuc(a1-3)]GlcNAc
# Method in brief: as §1
# [7] = target: Fuc(a1-3)[Gal(b1-4)]GlcNAc(b1-2)Man
# Method in brief: as §1
# [8] = target: Fuc(a1-3)[Gal(b1-4)]GlcNAc(b1-2)Man(a1-3)[Fuc(a1-3)[Gal(b1-4)]GlcNAc(b1-2)Man(a1-6)]Man(b1-4)GlcNAc(b1-4)GlcNAc
# Method in brief: as §1
# [9] = target: Gal(a1-3)[Gal(a1-4)]Gal(b1-4)GlcNAc
# Method in brief: as §1
# [10] = target: Gal(b1-3)GalNAc(b1-4)Gal(b1-4)Glc
# Method in brief: as §1
# [11] = target: Gal(b1-3)[Fuc(a1-4)]GlcNAc(b1-3)Gal(b1-4)[Fuc(a1-3)]GlcNAc
# Method in brief: as §1
# [12] = target: Gal(b1-3)[Neu5Ac(b2-6)]GalNAc
# Method in brief: as §1
# Gal(b1-4)GlcNAc = target: Gal(b1-4)GlcNAc
# Method in brief: as §1
# [13] = target: Gal(b1-4)GlcNAc(a1-6)Gal(b1-4)GlcNAc
# Method in brief: as §1
# [14] = target: Gal(b1-4)GlcNAc(b1-2)Man(a1-3)[Man(a1-6)]Man(b1-4)GlcNAc(b1-4)GlcNAc
# Method in brief: as §1
# [15] = target: Gal(b1-4)GlcNAc(b1-2)[Gal(b1-4)GlcNAc(b1-6)]Man(a1-6)[Gal(b1-4)GlcNAc(b1-2)Man(a1-3)]Man(b1-4)GlcNAc(b1-4)[Fuc(a1-6)]GlcNAc
# Method in brief: as §1
# [16] = target: Gal(b1-4)GlcNAc(b1-3)Gal(b1-4)GlcNAc(b1-2)[Gal(b1-4)GlcNAc(b1-3)Gal(b1-4)GlcNAc(b1-6)]Man(a1-6)[Gal(b1-4)GlcNAc(b1-3)Gal(b1-4)GlcNAc(b1-2)Man(a1-3)]Man(b1-4)GlcNAc(b1-4)GlcNAc
# Method in brief: as §1
# [17] = target: Gal(b1-4)GlcNAc(b1-3)Gal(b1-4)GlcNAc(b1-2)[Gal(b1-4)GlcNAc(b1-3)Gal(b1-4)GlcNAc(b1-6)]Man(a1-6)[Gal(b1-4)GlcNAc(b1-3)Gal(b1-4)GlcNAc(b1-2)Man(a1-3)]Man(b1-4)GlcNAc(b1-4)[Fuc(a1-6)]GlcNAc
# Method in brief: as §1
# [18] = target: Gal(b1-4)GlcNAc(b1-3)Gal(b1-4)GlcNAc(b1-3)Gal(b1-4)GlcNAc(b1-2)Man(a1-3)[Gal(b1-4)GlcNAc(b1-3)Gal(b1-4)GlcNAc(b1-3)Gal(b1-4)GlcNAc(b1-2)Man(a1-6)]Man(b1-4)GlcNAc(b1-4)[Fuc(a1-6)]GlcNAc
# Method in brief: as §1
# [19] = target: Gal(b1-4)GlcNAc(b1-3)Gal(b1-4)GlcNAc(b1-6)[Gal(b1-3)]GalNAc
# Method in brief: as §1
# Gal(b1-6)Gal = target: Gal(b1-6)Gal
# Method in brief: as §1
# [20] = target: GalNAc(b1-4)GlcNAc(b1-2)Man
# Method in brief: as §1
# GalNAc3S(b1-4)GlcNAc = target: GalNAc3S(b1-4)GlcNAc
# Method in brief: as §1
# Glc(b1-6)Glc = target: Glc(b1-6)Glc
# Method in brief: as §1
# [21] = target: GlcNAc(a1-4)Gal(b1-4)GlcNAc(b1-3)Gal(b1-4)GlcNAc
# Method in brief: as §1
# [22] = target: GlcNAc(a1-4)Gal(b1-4)GlcNAc(b1-3)Gal(b1-4)[Fuc(a1-3)]GlcNAc(b1-3)Gal(b1-4)[Fuc(a1-3)]GlcNAc
# Method in brief: as §1
# [23] = target: GlcNAc(b1-2)Man(a1-3)[GlcNAc(b1-4)][GlcNAc(b1-2)Man(a1-6)]Man(b1-4)GlcNAc(b1-4)[Fuc(a1-6)]GlcNAc
# Method in brief: as §1
# [24] = target: GlcNAc(b1-3)Gal(b1-3)GalNAc
# Method in brief: as §1
# [25] = target: GlcNAc(b1-3)Gal(b1-4)GlcNAc(b1-2)Man(a1-3)[GlcNAc(b1-3)Gal(b1-4)GlcNAc(b1-2)Man(a1-6)]Man(b1-4)GlcNAc(b1-4)GlcNAc
# Method in brief: as §1
# [26] = target: GlcNAc(b1-3)Gal(b1-4)GlcNAc(b1-3)Gal(b1-4)GlcNAc(b1-2)Man(a1-3)[GlcNAc(b1-3)Gal(b1-4)GlcNAc(b1-3)Gal(b1-4)GlcNAc(b1-2)Man(a1-6)]Man(b1-4)GlcNAc(b1-4)[Fuc(a1-6)]GlcNAc
# Method in brief: as §1
# Man(a1-3)[Man(a1-6)]Man = target: Man(a1-3)[Man(a1-6)]Man
# Method in brief: as §1
# [27] = target: Neu5Ac(a2-3)Gal(b1-3)GlcNAc(b1-6)GalNAc
# Method in brief: as §1
# [28] = target: Neu5Ac(a2-3)Gal(b1-4)GlcNAc(b1-6)GalNAc
# Method in brief: as §1
# [29] = target: Neu5Ac(a2-6)Gal(b1-4)GlcNAc(b1-2)Man(a1-3)[Man(a1-6)]Man(b1-4)GlcNAc(b1-4)GlcNAc
# Method in brief: as §1
# [30] = target: Neu5Ac(a2-6)Gal(b1-4)GlcNAc(b1-2)Man(a1-3)[Neu5Ac(a2-6)Gal(b1-4)GlcNAc(b1-2)Man(a1-6)]Man(b1-4)GlcNAc(b1-4)GlcNAc
# Method in brief: as §1
# [31] = target: Neu5Ac(a2-6)Gal(b1-4)GlcNAc(b1-3)Gal(b1-3)GlcNAc
# Method in brief: as §1
# [32] = target: Neu5Ac(a2-6)Gal(b1-4)GlcNAc(b1-3)Gal(b1-4)GlcNAc
# Method in brief: as §1
# Neu5Ac(a2-6)GalNAc = target: Neu5Ac(a2-6)GalNAc
# Method in brief: as §1
# Neu5Gc(a2-6)GalNAc = target: Neu5Gc(a2-6)GalNAc
# Method in brief: as §1
Binder,glycan array binding signal (z-score) [1],glycan array binding signal (z-score) [2],glycan array binding signal (z-score) [3],glycan array binding signal (z-score) [4],glycan array binding signal (z-score) [5],glycan array binding signal (z-score) [6],glycan array binding signal (z-score) [7],glycan array binding signal (z-score) [8],glycan array binding signal (z-score) [9],glycan array binding signal (z-score) [10],glycan array binding signal (z-score) [11],glycan array binding signal (z-score) [12],glycan array binding signal (z-score) (Gal(b1-4)GlcNAc),glycan array binding signal (z-score) [13],glycan array binding signal (z-score) [14],glycan array binding signal (z-score) [15],glycan array binding signal (z-score) [16],glycan array binding signal (z-score) [17],glycan array binding signal (z-score) [18],glycan array binding signal (z-score) [19],glycan array binding signal (z-score) (Gal(b1-6)Gal),glycan array binding signal (z-score) [20],glycan array binding signal (z-score) (GalNAc3S(b1-4)GlcNAc),glycan array binding signal (z-score) (Glc(b1-6)Glc),glycan array binding signal (z-score) [21],glycan array binding signal (z-score) [22],glycan array binding signal (z-score) [23],glycan array binding signal (z-score) [24],glycan array binding signal (z-score) [25],glycan array binding signal (z-score) [26],glycan array binding signal (z-score) (Man(a1-3)[Man(a1-6)]Man),glycan array binding signal (z-score) [27],glycan array binding signal (z-score) [28],glycan array binding signal (z-score) [29],glycan array binding signal (z-score) [30],glycan array binding signal (z-score) [31],glycan array binding signal (z-score) [32],glycan array binding signal (z-score) (Neu5Ac(a2-6)GalNAc),glycan array binding signal (z-score) (Neu5Gc(a2-6)GalNAc)
B1,3.2,-0.111,0.084,2.43,0.74,-2.1,0.571,-0.536,0.656,2.02,-0.234,-0.388,-1.31,-0.67,2.35,-0.607,2.71,0.32,0.125,-0.514,0.501,-0.775,1.88,-2.27,-0.394,3.11,2.52,-0.081,0.802,-0.16,–,–,–,–,–,–,–,–,–
B2,–,–,–,–,–,–,–,–,–,–,–,–,–,–,–,–,–,–,–,–,–,–,–,–,–,–,–,–,–,–,-0.507,-0.247,3.92,-0.24,0.183,0.131,3.16,5.42,-0.265
